# Experimental data from PubChem BioAssay (NCATS).
# Where “and” joins values, the source holds several entries; their conditions need not be identical. Equal values may be shown once. Records with an inconclusive call do not appear. Entries that show only a call come without a potency. A number with no mark means an inactive call. Calls of active or inactive are those of the source. Calls come from the whole dose curve; as a rule, active = well fitted curve in the direction sought with a large enough effect; inconclusive = small, poorly fitted or top-dose-only effect, or another doubt; inactive = no such curve, though single readings can be large; an effect the other way counts as inactive or inconclusive.
# Experiments:
# [1] = target: Furin (Homo sapiens) (UniProt P09958); assay: Furin counterscreen qHTS for Zika virus inhibitors (AID 1347149);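 note: purified recombinant full-length human furin enzyme at 5 nM; fluorescence gain from furin cutting a BOC-RVRR-AMC peptide substrate over 15 min; top concentration of the series differs between compounds; nearly all actives have a fitted effect of over 70% in size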
# Procedure, shortened: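 Counterscreen measures cleavage of 2 microM BOC-RVRR-AMC, below its ~15 microM Km, by 5 nM full-length human furin at pH 7.0 after a 15-min compound preincubation. Inhibition derives from the 15-min fluorescence increase at 37C.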
# [2] = system: Zika virus NS2B-NS3 protease; assay: Primary screen GU AMC qHTS for Zika virus inhibitors (AID 1347154); note: nearly all actives have a fitted effect of over 70% in size
# Procedure, shortened: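 Fluorogenic AMC-substrate cleavage by noncovalent NS2B-NS3 protease complex (25 nM, pH 8.0 Tris buffer with Tween 20) followed for 15 minutes at room temperature (~20% conversion). Percent inhibition from ex340/em450 signal change, fitted by 4-parameter Hill equation.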
# [3] = Confirmatory screen GU Rhodamine qHTS for Zika virus inhibitors qHTS (AID 1347157); settings: purified enzyme assay, Rhodamine110 substrate fluorescence, 15 min; note: potency is the fitted concentration of half-maximal effect; nearly all actives have a fitted effect of over 70% in size
# Procedure, shortened: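 A qHTS format was used, with compound concentrations ranging up to 114 microM. Each compound was preincubated with 25 nM NS2B-NS3 protease, and the substrate was then added at 1.5 microM. Curves were fitted with a 4-parameter Hill model.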
# [4] = ZIKV-mCherry secondary qHTS for Zika virus inhibitors (AID 1347158); note: top concentration of the series differs between compounds
# Procedure, shortened: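 Read-out is percent infection: mCherry-positive Vero cells (nuclear-proximal intensity >450 RFU, 3 SD above negative controls) counted by high-content imaging of Hoechst-stained, PFA-fixed wells after 48-72 h with ZIKV-mCherry at MOI 1 and compound.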
# [5] = system: Zika virus NS2B-NS3 protease (linked construct); assay: Primary screen NINDS Rhodamine qHTS for Zika virus inhibitors (AID 1347160); note: nearly all actives have a fitted effect of over 55% in size; note: potency is the fitted concentration of half-maximal effect
# Procedure, shortened: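 Single-chain NS2B-NS3 protease, 25 nM, pH 8.0; compounds preincubated 15 min. Activity: Rhodamine110 release from 1.5 microM substrate over 15 min, room temperature, data fitted to 4-parameter Hill.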
# [6] = Confirmatory screen NINDS Rhodamine qHTS for Zika virus inhibitors (AID 1347161); note: potency is the fitted concentration of half-maximal effect; nearly all actives have a fitted effect of over 60% in size
# Procedure, shortened: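 In 10 mM Tris-HCl pH 8.0 containing 0.01% Tween 20, linked NS2B-NS3 protease (25 nM final) is exposed to test compounds for 15 min. Cleavage of 1.5 microM Rhodamine110 substrate is tracked by fluorescence over 15 min.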
# [7] = system: Zika virus NS2B-NS3 protease (linked); assay: 384 well plate NINDS AMC confirmatory qHTS for Zika virus inhibitors (AID 1347163); note: nearly all actives have a fitted effect of over 50% in size; note: potency is the fitted concentration of half-maximal effect;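 for activity change, negative = inhibition: linked protease at 5 30 or 60 nM final depending on run; fluorescence of AMC released from Ac-VKTGKR-AMC peptide cleaved by the protease; top concentration of the series differs between compounds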
# Procedure, shortened: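 Enzyme (5, 30 or 60 nM final) first met test compounds for ~15 min. The AMC-tagged peptide Ac-VKTGKR-AMC followed at 30 microM. Fluorescence was then recorded at 25 min and scaled against no-enzyme and no-inhibitor wells.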
# [8] = system: Zika virus NS2B-NS3 protease (linked construct); assay: 384 well plate NINDS Rhodamine confirmatory qHTS for Zika virus inhibitors (AID 1347164); note: potency is the fitted concentration of half-maximal effect; nearly all actives have a fitted effect of over 65% in size
# Procedure, shortened: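 Cleavage of Ac-LKRR-Rhodamine 110 (10 microM final) by linked protease (final 5, 30 or 60 nM) was followed as fluorescence at 485/538 nm after 25 min, room temperature, dark. Compounds preincubated ~15 min.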
# [9] = Vero cells viability qHTS for Zika virus inhibitors (AID 1347167)
# Procedure, shortened: (§1)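 Luminescent ATP readout (CellTiter Glo) after 30 min at 37 degrees C gives viability; cells in DMEM + 4% FBS were treated 24 to 48 hours with compound, following overnight attachment.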
# [10] = Tertiary RLuc qRT-PCR qHTS assay for Zika virus inhibitors (AID 1347169); note: top concentration of the series differs between compounds; nearly all actives have a fitted effect of over 55% in size
# Procedure, shortened: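 Inhibition of ZIKV-RLuc replication in Vero cells, read as Renilla luminescence 1-1.5 hrs after live-cell substrate addition, following 48-72 hrs infection at MOI 1-2 in presence of compound.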
# [11] = qHTS to identify inhibitors of the type 1 interferon - major histocompatibility complex class I in skeletal muscle: primary screen against the NCATS Pharmaceutical Collection (AID 1347407);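 note: luminescence of HiBiT knocked into endogenous HLA-B as interferon-induced MHC class I level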
# Procedure, shortened: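 A qHTS format is used: 8-point, 1:5 compound series with 46 uM top final concentration, applied alongside 4 ng/ml IFN-beta to HLA-B*08:01-HiBiT knock-in myoblasts. Luminescence is measured after 24 h treatment.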
# [12] = target: N-terminal Xaa-Pro-Lys N-methyltransferase 1 (Homo sapiens) (UniProt Q9BV86); assay: qHTS Assay for Inhibitors of N-terminal methyltransferase 1 (NTMT1): LOPAC validation of the NTMT1 SAHH-coupled ThioGlo3 Assay (AID 1347143);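 note: SAH from peptide methylation measured as thiol fluorescence via SAHH coupling and ThioGlo3; nearly all actives have a fitted effect of over 70% in size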; note: potency is the fitted concentration of half-maximal effect
# Procedure, shortened: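 NTMT1 125nM + cpds (various conc.), 1 min RT; add SAM 100uM/SAHH 10uM/ThioGlo3 15uM (addition mix). SAHH-coupled thiol detection, Ex340/Em450, t0 and 30 min RT; signal normalized to background. LOPAC 1280-cpd pilot.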
# [13] = system: Zika virus NS2B-NS3 protease (unlinked); assay: Optimization of GU AMC qHTS for Zika virus inhibitors: Unlinked NS2B-NS3 protease assay (AID 1347151); note: nearly all actives have a fitted effect of over 80% in size; note: potency is the fitted concentration of half-maximal effect; for activity change, negative = inhibition: series mostly up to about 52 µM
# Procedure, shortened: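 In this qHTS, compounds acted on 25 nM unlinked Zika NS2B–NS3 in pH 8.0 Tris/Tween buffer. Cleavage of an AMC peptide ran 15 min at room temperature, to about 20% conversion.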
# [14] = HepG2 cells viability qHTS for Zika virus inhibitors (AID 1347168)
# Procedure, shortened: as §1
# [15] = system: Zika virus NS2B-NS3 protease (unlinked complex); assay: Primary screen GU Rhodamine qHTS for Zika virus inhibitors: Unlinked NS2B-NS3 protease assay (AID 1347159); note: nearly all actives have a fitted effect of over 60% in size
# Procedure, shortened: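 Unlinked NS2B/NS3, 25 nM; Rhod110 peptide, 1.5 microM; compounds, up to 114 microM. Reaction run 15 min at RT in 10 mM Tris-HCl pH 8.0, 0.01% Tween 20; kinetic fluorescence change fitted with a 4-parameter Hill model.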
# N-terminal Xaa-Pro-Lys N-methyltransferase 1 (Homo sapiens), sequence (Q9BV86 whole entry, looked up): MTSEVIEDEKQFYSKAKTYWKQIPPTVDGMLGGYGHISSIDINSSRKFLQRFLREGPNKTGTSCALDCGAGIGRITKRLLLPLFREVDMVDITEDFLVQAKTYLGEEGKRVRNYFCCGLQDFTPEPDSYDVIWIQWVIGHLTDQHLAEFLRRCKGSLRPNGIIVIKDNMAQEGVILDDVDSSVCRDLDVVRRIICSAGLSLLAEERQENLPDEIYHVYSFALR
# Furin (Homo sapiens), sequence (P09958 whole entry, looked up): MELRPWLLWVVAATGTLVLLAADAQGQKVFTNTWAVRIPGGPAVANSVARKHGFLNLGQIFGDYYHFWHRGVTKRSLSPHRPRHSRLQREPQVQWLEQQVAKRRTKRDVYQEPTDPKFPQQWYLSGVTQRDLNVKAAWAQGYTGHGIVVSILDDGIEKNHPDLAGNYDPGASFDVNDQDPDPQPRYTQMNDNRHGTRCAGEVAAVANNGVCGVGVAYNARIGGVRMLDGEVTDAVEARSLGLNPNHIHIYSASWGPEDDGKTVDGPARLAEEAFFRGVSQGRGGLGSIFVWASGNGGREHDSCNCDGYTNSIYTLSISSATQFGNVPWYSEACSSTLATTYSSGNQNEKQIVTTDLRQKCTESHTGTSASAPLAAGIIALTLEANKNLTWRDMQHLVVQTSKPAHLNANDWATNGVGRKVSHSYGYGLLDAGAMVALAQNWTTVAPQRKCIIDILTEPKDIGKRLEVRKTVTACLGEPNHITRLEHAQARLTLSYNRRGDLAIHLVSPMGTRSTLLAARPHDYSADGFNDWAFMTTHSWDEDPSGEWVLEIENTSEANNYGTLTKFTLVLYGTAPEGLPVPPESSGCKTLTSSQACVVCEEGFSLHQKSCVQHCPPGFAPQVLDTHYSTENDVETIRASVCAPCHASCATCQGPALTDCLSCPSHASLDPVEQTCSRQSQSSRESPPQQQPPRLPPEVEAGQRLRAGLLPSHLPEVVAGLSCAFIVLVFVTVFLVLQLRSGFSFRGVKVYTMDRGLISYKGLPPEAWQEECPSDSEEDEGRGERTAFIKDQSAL
smiles,measurement,setting,value
N[C@@H](Cc1cc(I)c(Oc2cc(I)c(O)c(I)c2)c(I)c1)C(=O)O,Potency,[1],inactive
same,Potency,[2],inactive
same,Potency,[3],6.1 µM (active)
same,Potency,[4],inactive
same,Potency,[5],6.31 µM (active)
same,Potency,[6],9.67 µM (active) and 12.6 µM (active)
same,Potency,[7],inactive
same,Potency,[8],10 µM (active)
same,Potency,[9],inactive
same,"activity change, negative = inhibition",[10],-3.48% [at 0.566 µM]
same,Potency,[11],inactive
CC1(C)NC(=O)N(c2ccc([N+](=O)[O-])c(C(F)(F)F)c2)C1=O,Potency,[12],inactive
same,Potency,[13],inactive
same,Potency,[2],inactive
same,Potency,[11],inactive
O=C(c1ccccc1)c1ccc2n1CCC2C(=O)O (stereo not given),Potency,[12],inactive
same,Potency,[13],inactive
same,Potency,[2],inactive
same,Potency,[11],inactive
O=c1ccc2ccc(O)c(O)c2o1,Potency,[12],39.8 µM (active)
same,Potency,[13],inactive
same,Potency,[2],inactive
CC(C)c1ccc2c(c1)c(SC(C)(C)C)c(CC(C)(C)C(=O)O)n2Cc1ccc(Cl)cc1,Potency,[12],inactive
same,Potency,[13],1.34 µM (active)
same,Potency,[2],inactive
same,Potency,[6],1.56 µM (active)
same,Potency,[7],14.1 µM (active)
same,Potency,[8],14.1 µM (active)
same,Potency,[14],inactive
C[C@@H](N)C1CCC(C(=O)Nc2ccncc2)CC1 (stereo not given in full),Potency,[12],inactive
same,Potency,[13],inactive
same,Potency,[2],inactive
CCOC(=O)C(C)Oc1cccc2c(=O)n(CC(=O)Nc3ccc4c(c3)OCCO4)ccc12 (stereo not given),Potency,[13],21.2 µM (active)
same,Potency,[2],inactive
C=CCc1cc(OC)c(O)c(C(=O)NCCO)c1,Potency,[2],inactive
same,Potency,[11],inactive
CC(C)c1nc(CN(C)C(=O)N[C@H](C(=O)N[C@@H](Cc2ccccc2)C[C@H](O)[C@H](Cc2ccccc2)NC(=O)OCc2cncs2)C(C)C)cs1,Potency,[2],inactive
same,Potency,[15],inactive
same,Potency,[5],inactive
same,Potency,[11],inactive
Oc1ccc(OCc2ccccc2)cc1,Potency,[2],inactive
same,Potency,[11],inactive
C[Se]CCC(N)C(=O)O (stereo not given),Potency,[2],inactive
CCC1=C(C)CN(C(=O)NCCc2ccc(S(=O)(=O)NC(=O)NC3CCC(C)CC3)cc2)C1=O (stereo not given),Potency,[2],inactive
same,Potency,[5],inactive
same,Potency,[11],inactive
COC(=O)C1=C(C)NC(C)=C(C(=O)OC(C)C)C1c1cccc2nonc12 (stereo not given),Potency,[2],inactive
COc1c(O)cc2c(c1O)[C@@H]1O[C@H](CO)[C@@H](O)[C@H](O)[C@H]1OC2=O,Potency,[2],inactive
same,Potency,[5],inactive
OC(CN1CCN(c2cccc(Cl)c2)CC1)C(c1ccccc1)c1ccccc1 (stereo not given),Potency,[2],inactive
same,Potency,[15],inactive
same,Potency,[5],inactive
CCOC(=O)C1=C[C@@H](OC(CC)CC)[C@H](NC(C)=O)[C@@H](N)C1,Potency,[2],inactive
CC(C)[N+]1(C)[C@@H]2CC[C@H]1CC(OC(=O)C(CO)c1ccccc1)C2 (stereo not given in full),Potency,[2],inactive
Cc1nccn1CC1CCc2c(c3ccccc3n2C)C1=O (stereo not given),Potency,[2],inactive
same,Potency,[15],inactive
same,Potency,[5],inactive
same,Potency,[11],inactive
COc1cc2c(N3CCN(C(=O)Nc4ccc(OC(C)C)cc4)CC3)ncnc2cc1OCCCN1CCCCC1,Potency,[2],inactive
same,Potency,[15],inactive
same,Potency,[5],inactive
Cc1cc2c(s1)Nc1ccccc1N=C2N1CCN(C)CC1,Potency,[2],inactive
same,Potency,[15],inactive
same,Potency,[5],inactive
same,Potency,[11],inactive
